Measurements as given in PubChem BioAssay.
A number with no mark means an inactive call. No rule for the calls is given here.

Molecular target: Pantothenate synthetase (Mycobacterium tuberculosis (strain ATCC 25618 / H37Rv)) (UniProt P9WIL5)
Assay: Recombinant Mtb pantothenate synthetase (PanC) inhibitors, coupled enzyme, confirmatory (AID 375);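 also: 0% = full reaction with vehicle and 100% = no enzyme background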
Conditions: coupled enzyme assay; at 10 µM, active compounds read high

Sequence of Pantothenate synthetase (Mycobacterium tuberculosis (strain ATCC 25618 / H37Rv)) (P9WIL5 whole entry, looked up): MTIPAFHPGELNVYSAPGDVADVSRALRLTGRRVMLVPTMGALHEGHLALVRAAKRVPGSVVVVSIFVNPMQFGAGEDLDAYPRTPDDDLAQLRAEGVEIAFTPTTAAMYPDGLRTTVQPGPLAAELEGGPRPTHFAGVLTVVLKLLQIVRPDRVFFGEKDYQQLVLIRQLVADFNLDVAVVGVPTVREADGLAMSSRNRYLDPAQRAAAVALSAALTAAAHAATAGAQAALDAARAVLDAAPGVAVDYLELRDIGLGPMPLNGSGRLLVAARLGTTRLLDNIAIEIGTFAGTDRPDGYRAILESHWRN

Compound | inhibition [%]
COc1ccc(OC)c(C(C)NC=O)c1 (configuration not stated) | 4
Oc1ccc(-c2n[nH]c(=S)n2Cc2ccccc2)cc1 | 0
COc1ccc(NC(=O)c2cc(C)on2)cc1OC | 8
COc1ccc(C2NC(c3ccc(OC)c(OC)c3OC)C(C)C(=O)C2C)c(OC)c1OC (configuration not stated) | 0
N#Cc1cc2ccccc2nc1SCC(=O)Nc1ccccc1N1CCOCC1 | 0
COc1ccc(-c2nnn(CCc3nn[nH]n3)n2)cc1OC | 0
Cc1ccc(CSc2nc3c(c(=O)[nH]2)C(c2ccncc2)C2=C(CCCC2=O)N3)cc1 (configuration not stated) | 4
